Sampled rows, rich in hits. Any-hit rate of the full collection: about 7.5%.
Luc counter – blocks Kinase-Glo luciferase, a counter-screen artifact. Q27757. Kinase-Glo luciferase, ATP luminescence, 8 min. Potency, µM (highest dose often 38.3 µM), without a hit: at the highest dose activity change, negative = inhibition, usual class: inhibitors. actives 0.28% (n = 200,000); also: % is scaled to controls: 0 for no effect and ±100 for the full control effect; nearly all actives have a fitted effect of over 60% in size
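Luminescence was the read-out, taken after 8-minute incubation at ambient temperature. Luciferase turned over luciferin with 10 uM ATP in imidazole pH 7.2 buffer containing KCl, MgCl2, Tween 20 and BSA.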
ELG1 genotox – genotoxicity induction in ELG1-luciferase HEK293T cells; Potency, µM (top dose mostly 46 µM), for the others: at the top dose activity change, positive = activation, most hits filed as activators; actives 1.3% (n = 330,000); HEK293T ELG1-luciferase reporter, luminescence, 16 h; also: % of control where 0% means no effect; nearly all actives have a fitted effect of over 60% in size
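Luminescence read-out: rising ELG1-luciferase signal, reflecting elevated ELG1 protein under genetic stress, flags genotoxic compounds. Cells were treated for 16 hr at 37 °C before ONE-Glo detection.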
SMN2 splice up – increases expression of the SMN2 splice variant. actives 2.8% (n = 210,000). Potency, µM (series often up to 46.1 µM), for the others: top-dose activity change, positive = activation, usual class: activators. HEK293 SMN2-luciferase splicing reporter, luminescence, 30-36 h; also: % of control where 0% means no effect; nearly all actives have a fitted effect of over 55% in size
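qHTS luciferase splicing reporter: luminescence rises when SMN2 exon 7 is included in transfected HEK293 cells. Compound exposure lasted 30-36 h at 37C, with 4.5 mM final sodium butyrate as control, followed by a ONE-Glo read.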
Rab9 prom act – activates the Rab9 promoter; Huh7 Rab9 promoter-luciferase reporter, luminescence, 24 h; Potency, µM (top dose mostly 9.22 µM), for the others: at the highest dose activation, negative = inhibition, usual class: activators; actives 2.8% (n = 320,000); AID 485297; also: % of control where 0% means no effect; nearly all actives have a fitted effect of over 60% in size
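Using Huh7 cells stably transfected with Rab9 promoter–luciferase, compounds were incubated 24 h at 37 °C, 5% CO2; luciferase luminescence was read 10 min after reagent addition.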
NPC1 prom act – NPC1 promoter activation; Huh7 NPC1 promoter luciferase reporter, 24 h; Potency, µM (titrated, usually from 9.22 µM), for the others: at the highest dose activation, most hits filed as activators; actives 2.4% (n = 320,000); also: % of control where 0% means no effect; nearly all actives have a fitted effect of over 60% in size
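Huh7 reporter cells (NPC1 promoter driving luciferase) are dosed with compound for 24 h at 37 °C, 5% CO2; luciferase detection reagent is then added and luminescence measured after 10 min at ambient temperature.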
FLuc counter – counter-screen for miR-21 project: firefly luciferase inhibitors or activators; P08659; purified FLuc, Km substrates, luminescence inhibition; Potency, µM (titrated, usually from 57.5 µM), inactives show top-dose activity change, negative = inhibition, usual class: inhibitors; actives 6.9% (n = 360,000); AID 588342;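 also: plate controls were vehicle for no effect and reference inhibitor for full effect; nearly all actives have a fitted effect of over 55% in size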
Target sequence (P08659 whole entry, looked up): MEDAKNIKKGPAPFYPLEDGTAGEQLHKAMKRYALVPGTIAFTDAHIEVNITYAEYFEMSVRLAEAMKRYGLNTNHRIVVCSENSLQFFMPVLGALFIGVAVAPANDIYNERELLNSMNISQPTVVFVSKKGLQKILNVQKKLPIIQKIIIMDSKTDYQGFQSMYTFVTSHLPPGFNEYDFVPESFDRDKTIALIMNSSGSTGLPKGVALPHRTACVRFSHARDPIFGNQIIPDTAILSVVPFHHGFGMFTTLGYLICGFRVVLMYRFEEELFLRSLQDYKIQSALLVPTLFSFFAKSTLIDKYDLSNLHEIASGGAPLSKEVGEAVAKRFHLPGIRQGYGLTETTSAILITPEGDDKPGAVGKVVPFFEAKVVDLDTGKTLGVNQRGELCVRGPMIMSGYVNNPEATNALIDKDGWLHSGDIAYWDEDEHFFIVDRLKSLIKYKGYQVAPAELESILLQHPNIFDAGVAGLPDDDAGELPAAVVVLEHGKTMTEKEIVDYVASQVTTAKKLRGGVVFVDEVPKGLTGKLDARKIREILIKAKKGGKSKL
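Biochemical qHTS of compounds, final roughly 60 µM downward over six points, against 10 nM purified firefly luciferase using Km concentrations of substrates (10 uM D-luciferin, 10 uM ATP) in Tris acetate pH 7.5 buffer; luminescence output.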
The depositor's hits bear a star; u = inconclusive; x = no result shown. Calls follow the shape of the dose curve; as a rule, active = well fitted curve in the direction sought with a large enough effect; inconclusive = small, poorly fitted or top-dose-only effect, or another doubt; inactive = no such curve, though single readings can be large; an effect the other way counts as inactive or inconclusive. Potency is read from the fitted curve at half-maximal effect.

SMILES	Luc counter	ELG1 genotox	SMN2 splice up	Rab9 prom act	NPC1 prom act	FLuc counter
COC(=O)[C@H](Cc1ccccc1)NC(=O)NCc1ccccc1	x	-3%	x	0%	0%	-25%
COc1cc(Cl)ccc1OCc1cc(C(=O)NCCCN2CCCC2=O)no1	x	1%	x	4%	3%	21µM*
Cc1cc2cc3c(cc2nc1SCC(=O)N1CCOCC1)OCO3	x	8%	x	3%	-7%	7%
Nc1c(C(=O)Nc2ccccc2Br)sc2nc(-c3cccs3)ccc12	x	x	-6%	x	x	x
O=c1cc(-c2ccc(O)cc2)oc2c1ccc1ccccc12	x	u	x	11%	4%	-12%
O=C(NCCOc1ccccc1)c1cncc(Br)c1	4%	16µM*	5%	u	u	u
c1ccc(Nc2ccnc(Nc3ccccc3)n2)cc1	x	u	x	u	2.5µM*	1.9µM*
O=C(CSc1ncccc1C(=O)O)c1cccc(C(F)(F)F)c1	4%	u	u	u	19%	24µM*
Cc1ccc(C)c(NC(=O)c2ccc(CN3CC(=O)N4CCCCC4C3=O)cc2)c1 (stereo unspecified)	x	x	x	x	x	-1%
COc1cccc(C(=O)NCCn2ccc3ccccc32)c1	0%	u	7.9µM*	4µM*	2.8µM*	19µM*
CN(CCCN1CCOCC1)C(=O)c1cc(COc2ccc(F)cc2F)on1	x	2%	x	-8%	-1%	0%
COc1ccc(C(=O)n2nc(-c3ccc(Cl)cc3)nc2NCc2ccco2)cc1	x	x	9%	x	x	-3%
O=C(O)CCc1ccc(-c2ccc(Br)cc2)o1	-1%	4%	5%	5%	11%	15µM*
O=C(Nc1ccc2c(c1)CCCN2C(=O)c1cccs1)c1ccccc1C(F)(F)F	x	x	x	x	x	-3%
O=C(O)CCCN1C(=O)/C(=C/C=C/c2ccco2)SC1=S	x	4%	x	-1%	-2%	27µM*
CCc1ccc(/C=c2\s/c(=C\C(=O)C(C)(C)C)[nH]c2=O)cc1	-2%	-13%	10%	-4%	12%	u
O=C(O)Cc1sc(Nc2ccc(Cl)cc2)nc1-c1cccs1	-7%	u	14µM*	3.5µM*	u	13µM*
CCN(c1ccccc1)c1nnc(NC(=O)Nc2ccccc2F)s1	x	x	x	x	x	-10%
Cc1ccc(N(CC(O)CN2CCCCC2)S(=O)(=O)c2ccc(C)cc2)cc1 (stereo unspecified)	x	1%	x	5%	1%	1%
O=C(CSc1nc2ccccc2[nH]1)Nc1ccc2c(c1)OCCO2	14%	4%	-6%	u	18%	8.5µM*
COc1ccccc1NC(=O)NC1(C(=O)N2CCC(C)CC2)CCCCC1	x	0%	x	0%	0%	2%
CCSc1nnc(NC(=O)c2ccccn2)s1	-29%	16µM*	4µM*	u	0.89µM*	8.5µM*
CCOC(=O)c1cnc(Nc2ccccc2)nc1C(F)(F)F	x	19%	x	17%	25%	24µM*
CSc1ccccc1NC(=O)CSCc1ccc(C)cc1	1%	-2%	-14%	3%	-18%	-11%
CSCCC(NC(=O)c1ccc(Cl)cc1Cl)C(=O)NNC(=O)c1ccncc1 (stereo unspecified)	x	1%	x	-6%	-3%	15µM*
SMILES	Luc counter	ELG1 genotox	SMN2 splice up	Rab9 prom act	NPC1 prom act	FLuc counter
O=C(O)C(=O)/C(=C\c1ccsc1)c1ccc2ccccc2n1	x	u	x	21%	18%	u
CC(=O)N1CCc2cc(S(=O)(=O)NCCC(=O)Nc3ccc4c(c3)OCCO4)ccc21	3%	u	u	26%	26%	15µM*
O=C(c1cc(-c2ccc(Cl)cc2Cl)on1)N1CCOCC1	-5%	0.65µM*	1.3µM*	0.32µM*	0.4µM*	0.76µM*
O=C(c1ccc(N2CCOCC2)cc1)c1cccs1	-20%	u	2.5µM*	1.1µM*	0.89µM*	1.9µM*
CN(C)S(=O)(=O)N(CC(=O)NCCSCc1ccccc1Cl)c1ccccc1	x	x	x	x	x	-12%
COc1cccc(CNC(=O)CCC2CCCN(C(=O)c3cc4ccccc4o3)C2)c1 (stereo unspecified)	x	11%	x	4.5µM*	u	13µM*
COc1cccc(C(=O)CSc2nccn2C)c1	x	u	x	2.5µM*	1.6µM*	17µM*
Cn1nnnc1SCC(=O)c1ccc2c(c1)OCCO2	-10%	9%	x	u	23%	u
Cc1cc(C)cc(NC(=O)Cn2cc(C(=O)c3ccncc3)c(=O)c3cc(C)c(C)cc32)c1	x	x	x	x	x	2%
CCc1cc2c(=O)oc(-c3ccc(Br)cc3)nc2s1	x	-1%	x	18%	14%	6µM*
Oc1ccccc1-c1cc(-c2ccccc2Cl)[nH]n1	3%	x	3.5µM*	x	x	0.67µM*
CCS(=O)(=O)N1CCC(c2nc(-c3ccc(C(F)(F)F)cc3)no2)CC1	0%	-12%	-47%	-18%	-15%	2%
CCOC(=O)c1cnn(-c2nc(-c3ccccc3)cs2)c1C(F)(F)F	4%	0%	-10%	-3%	-5%	u
NC(=O)c1c(NC(=O)c2noc3c2CCCC3)sc2c1CCCC2	x	x	14µM*	x	x	u
CC(C)NC(=O)COc1nncc2ccccc12	3%	4%	11%	2%	-3%	1%
N#Cc1cc2cc3c(cc2nc1SCC(=O)N1CCOCC1)OCO3	x	3.7µM*	x	1.6µM*	1.3µM*	x
CCc1nnc(SCc2nc(-c3ccccc3)oc2C)c2cc3sccc3n12	x	x	x	x	x	-11%
CC(C)c1ccc(/C=C/c2ccc(=O)n(C)n2)cc1	-7%	10µM*	11µM*	1.8µM*	2.2µM*	4.8µM*
C[C@H](CO)N1C[C@H](C)[C@@H](CN(C)S(=O)(=O)c2ccc(F)cc2)Oc2c(NS(=O)(=O)c3ccc(F)cc3)cccc2C1=O	x	0%	x	x	x	x
CC(C)C(=O)Nc1nc(-c2ccccc2)ns1	1%	u	2.2µM*	2.8µM*	3.5µM*	15µM*
O=C(Nc1cccc(C(=O)N2CCN(c3ccc(Cl)cc3)CC2)c1)c1nsc2ccccc12	x	x	x	x	x	1.2µM*
COc1ccc2c(c1)CC/C2=N\OC(=O)c1ccccc1OC	-13%	u	-1%	22%	-4%	3µM*

Compound activity deposited in PubChem BioAssay by National Center for Advancing Translational Sciences (NCATS).
